The panel holds about 83,000 compounds, 20% with a hit somewhere; the sample as a whole holds those more often.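 Treatment: one concentration, 48 hours, 96-well format. Scoring: percent growth, with anything below 10 considered active.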 Calls of active or inactive are those of the source.
What was measured:
Experiment in all cases: NCI-60 one-dose screen, 48 h (100 = growth as untreated, 0 = no growth, -100 = all killed)
Conditions in all cases: 10 µM unless noted
NCI-H23 lung = tested on: NCI-H23 lung
NCI-H226 lung = tested on: NCI-H226 lung
NCI-H322M lung = tested on: NCI-H322M lung
HOP-62 NSCLC = tested on: HOP-62 NSCLC
NCI-H460 lung = tested on: NCI-H460 lung
NCI-H522 lung = tested on: NCI-H522 lung
A549/ATCC NSCLC = tested on: A549/ATCC NSCLC
786-0 renal = tested on: 786-0 renal
COLO 205 colon = tested on: COLO 205 colon
HOP-92 NSCLC = tested on: HOP-92 NSCLC

Measured: growth

Clc1ccc(C(Cn2ccnc2)OCc2ccsc2Cl)c(Cl)c1 (centres undefined)
inactive: NCI-H23 lung 37.9% | NCI-H226 lung 63% | NCI-H322M lung 88.2% | HOP-62 NSCLC 73.6% | NCI-H460 lung 57.7% | NCI-H522 lung 35.1% | A549/ATCC NSCLC 56.1% | 786-0 renal 55.6% | COLO 205 colon 62.9%

O=S1(=O)OC(c2cc(Cl)c(O)c(Br)c2)(c2cc(Cl)c(O)c(Br)c2)c2ccccc21
inactive: NCI-H23 lung 103% | NCI-H226 lung 104% | NCI-H322M lung 112% | HOP-62 NSCLC 99% | NCI-H460 lung 105% | NCI-H522 lung 70.8% | A549/ATCC NSCLC 94.1% | 786-0 renal 106% | COLO 205 colon 115%

CC(C)[C@@H]1CC[C@@H]2[C@@H]1[C@H](OC(=O)/C=C/c1ccccc1)[C@]1(C(C)C)C[C@@H](OC(=O)CO)[C@@]2(C)O1
inactive: NCI-H23 lung 83.1% | NCI-H226 lung 63.2% | NCI-H322M lung 105% | HOP-62 NSCLC 87.4% | NCI-H460 lung 89.3% | NCI-H522 lung 65.9% | A549/ATCC NSCLC 71.4% | 786-0 renal 78.1%

COc1cc2c(cc1OCCCCN1CCN(CC(=O)Nc3ccc(Cl)cc3C(=O)c3ccccc3Cl)CC1)N=CC1CCCN1C2=O (centres undefined)
active: NCI-H23 lung -14% | NCI-H226 lung -88.1% | NCI-H322M lung -64% | HOP-62 NSCLC -88.8% | NCI-H460 lung -56.2% | NCI-H522 lung -83.4% | A549/ATCC NSCLC -69.5% | 786-0 renal -94.2% | COLO 205 colon -61.4%

CCCC(=O)OCC1OC(n2cnc3c(=S)nc[nH]c32)C(OC(=O)CCC)C1OC(=O)CCC (centres undefined)
inactive: NCI-H23 lung 29.4% | NCI-H226 lung 32.5% | NCI-H322M lung 35.4% | HOP-62 NSCLC 24.1% | NCI-H460 lung 54.9% | A549/ATCC NSCLC 83.9% | 786-0 renal 22.3% | COLO 205 colon 67.3%
active: NCI-H522 lung -12.7%

COc1cc(Nc2ncc(F)c(Nc3ccc4c(n3)N(COP(=O)(O)O)C(=O)C(C)(C)O4)n2)cc(OC)c1OC
active: NCI-H226 lung -14.6% | HOP-62 NSCLC 2.67% | NCI-H522 lung -28.5% | A549/ATCC NSCLC 0.294% | 786-0 renal -23.8% | COLO 205 colon -22.8%
inactive: NCI-H23 lung 29.7% | NCI-H322M lung 20.6% | NCI-H460 lung 25.4%

CC(C)[C@@H](C)/C=C/[C@@H](C)[C@H]1CCC2=C3C=CC4=CC(=O)CC[C@]4(C)[C@H]3CC[C@@]21C
inactive: NCI-H23 lung 96% | NCI-H226 lung 93.2% | NCI-H322M lung 93.9% | HOP-62 NSCLC 104% | NCI-H460 lung 107% | NCI-H522 lung 67.2% | A549/ATCC NSCLC 77.4% | 786-0 renal 101% | COLO 205 colon 105%

O=C(Cn1cncn1)Nc1ccc(-c2nc3ccccc3s2)cc1
inactive: NCI-H23 lung 87.5% | NCI-H226 lung 75% | NCI-H322M lung 101% | HOP-62 NSCLC 102% | NCI-H460 lung 97% | NCI-H522 lung 87.5% | A549/ATCC NSCLC 88.1% | 786-0 renal 95.6% | COLO 205 colon 107%

Cc1cc(C(=O)NOCCO)c(Nc2ccc(I)cc2F)n(C)c1=O
inactive: NCI-H23 lung 25.9% | NCI-H226 lung 71.2% | NCI-H322M lung 19.8% | HOP-62 NSCLC 38.9% | NCI-H460 lung 66.6% | NCI-H522 lung 55% | A549/ATCC NSCLC 32.8% | 786-0 renal 71.3%
active: COLO 205 colon 4.04%

Brc1ccc([I+]c2ccc(Br)cc2)cc1
active: NCI-H23 lung -9.33% | HOP-62 NSCLC -83% | NCI-H522 lung -35.7% | COLO 205 colon -28.7%
inactive: NCI-H226 lung 45.9% | NCI-H322M lung 48.1% | NCI-H460 lung 18.6% | A549/ATCC NSCLC 40.5% | 786-0 renal 27.7%

COC(=O)CNC(=O)[C@@H](OC)[C@@H]1Cc2cc3cc(OC4CC(OC5CC(O)C(O)C(C)O5)C(O)C(C)O4)c(C)c(O)c3c(O)c2C(=O)[C@H]1OC1CC(OC2CC(OC3CC(C)(O)C(O)C(C)O3)C(O)C(C)O2)C(O)C(C)O1 (some centres undefined)
inactive: NCI-H322M lung 15.7% | HOP-62 NSCLC 21.6%
active: NCI-H23 lung -16.8% | NCI-H226 lung -10% | NCI-H460 lung 9.15% | NCI-H522 lung -19% | A549/ATCC NSCLC 7.82% | 786-0 renal -2.99% | COLO 205 colon -17.6%

C/C(=C(/c1ccc(Cl)cc1)c1ccc(OCCN2CCCCC2)cc1)c1ccccc1
inactive: NCI-H23 lung 76.3% | NCI-H226 lung 98.7% | NCI-H322M lung 91.4% | HOP-62 NSCLC 68.8% | NCI-H460 lung 74.4% | NCI-H522 lung 81.4% | A549/ATCC NSCLC 57.2% | 786-0 renal 75.6% | COLO 205 colon 11.8%

CN1CCN(c2ccc(C(=O)Nc3n[nH]c4ccc(Cc5cc(F)cc(F)c5)cc34)c(NC3CCOCC3)c2)CC1
active: NCI-H226 lung -5.76% | HOP-62 NSCLC -34.8% | NCI-H460 lung -80.3% | NCI-H522 lung -70.6% | A549/ATCC NSCLC -51.7% | 786-0 renal -95.1% | COLO 205 colon -73.6%
inactive: NCI-H23 lung 11% | NCI-H322M lung 33.8%

COc1ccc(-c2ccc3ncc4c(c3c2)n(-c2ccc(N3CCNCC3)c(C(F)(F)F)c2)c(=O)n4C)cn1
active: NCI-H23 lung -71.6% | NCI-H226 lung -66.4% | NCI-H322M lung -89.6% | HOP-62 NSCLC -72% | NCI-H460 lung -82.9% | NCI-H522 lung -61.7% | A549/ATCC NSCLC -83.2% | 786-0 renal -81.1% | COLO 205 colon -73.9%

Fc1ccc(NCc2cn(-c3ccccc3)nc2-c2ccc(OCc3ccccc3)cc2)cc1Cl
inactive: NCI-H23 lung 82% | NCI-H226 lung 102% | NCI-H322M lung 105% | HOP-62 NSCLC 76.6% | NCI-H460 lung 110% | NCI-H522 lung 58.5% | A549/ATCC NSCLC 83.3% | 786-0 renal 88.7%

CCOC(=O)Sc1ncnc2nc[nH]c12
active: NCI-H522 lung -18.8%
inactive: NCI-H23 lung 64.8% | NCI-H226 lung 37.4% | NCI-H322M lung 40.4% | HOP-62 NSCLC 17.2% | NCI-H460 lung 71.8% | A549/ATCC NSCLC 104% | 786-0 renal 18% | COLO 205 colon 103%

O=C(CNc1nc(-c2ccc(Cl)cc2)cs1)Nc1ccc(-c2nc3ccccc3s2)cc1
inactive: NCI-H23 lung 87.6% | NCI-H226 lung 80.3% | NCI-H322M lung 91.6% | HOP-62 NSCLC 106% | NCI-H460 lung 91.3% | NCI-H522 lung 93.1% | A549/ATCC NSCLC 99% | 786-0 renal 109% | COLO 205 colon 93.8%

Cc1cc(C2(c3ccc(O)c(C)c3)OS(=O)(=O)c3ccccc32)ccc1O
inactive: NCI-H23 lung 101% | NCI-H226 lung 97.9% | NCI-H322M lung 103% | HOP-62 NSCLC 107% | NCI-H460 lung 103% | NCI-H522 lung 115% | A549/ATCC NSCLC 101% | 786-0 renal 112% | COLO 205 colon 96.3%

O=CC(OC(=O)c1ccccc1)C(OC(=O)c1ccccc1)C(COC(c1ccccc1)(c1ccccc1)c1ccccc1)OC(=O)c1ccccc1 (centres undefined)
active: HOP-92 NSCLC -54.6%
inactive: NCI-H23 lung 51.3% | NCI-H226 lung 76.4% | NCI-H322M lung 97.1% | HOP-62 NSCLC 99.8% | NCI-H460 lung 89.2% | NCI-H522 lung 40.4% | A549/ATCC NSCLC 97.5% | COLO 205 colon 57.2%

COCC(=O)NC/C=C/c1ccc2ncnc(Nc3ccc(Oc4ccc(C)nc4)c(C)c3)c2c1
inactive: NCI-H23 lung 39.3% | NCI-H226 lung 53.5% | NCI-H322M lung 10.8% | HOP-62 NSCLC 58.8% | NCI-H460 lung 50.7% | NCI-H522 lung 14.8% | A549/ATCC NSCLC 46% | 786-0 renal 55%
active: COLO 205 colon 9.48%

Cc1oc2c(C(=O)N/N=C\c3ccc(O)cc3O)c[nH]c2c1C
inactive: NCI-H23 lung 40.7% | NCI-H226 lung 28.8% | NCI-H322M lung 26.3% | HOP-62 NSCLC 20.9% | NCI-H522 lung 16.1% | A549/ATCC NSCLC 12.7%
active: NCI-H460 lung 4.29% | 786-0 renal 5.43% | COLO 205 colon 8.96%

COc1ccc(-c2cc3c(oc2=O)-c2ccccc2OC3OC(C)=O)cc1 (centres undefined)
inactive: NCI-H23 lung 93.4% | NCI-H226 lung 94.3% | NCI-H322M lung 100% | HOP-62 NSCLC 98.8% | NCI-H460 lung 104% | NCI-H522 lung 88% | A549/ATCC NSCLC 93.3% | 786-0 renal 91.3% | COLO 205 colon 97.4%

CC(=O)c1c(C)c2cnc(Nc3ccc(N4CCNCC4)cn3)nc2n(C2CCCC2)c1=O
inactive: NCI-H23 lung 50.9% | NCI-H226 lung 52.7% | HOP-62 NSCLC 42% | NCI-H460 lung 14.1% | HOP-92 NSCLC 66% | A549/ATCC NSCLC 22.6% | 786-0 renal 24.9% | COLO 205 colon 18.5%
active: NCI-H522 lung -76.7%

c1cn2cc(-c3ccc4cn[nH]c4c3)nc(Nc3ccc(N4CCOCC4)cc3)c2n1
inactive: NCI-H23 lung 64.8% | NCI-H226 lung 20.8% | NCI-H460 lung 41.7% | HOP-92 NSCLC 39.2% | NCI-H522 lung 24.4% | A549/ATCC NSCLC 45% | 786-0 renal 59.2% | COLO 205 colon 61.3%
active: HOP-62 NSCLC 9.23%

O=C1CC(c2ccc(Cl)cc2)c2ncn(-c3cccc(Cl)c3)c2N1 (centres undefined)
inactive: NCI-H23 lung 72% | NCI-H226 lung 71% | HOP-62 NSCLC 51.2% | NCI-H460 lung 34% | HOP-92 NSCLC 60.8% | NCI-H522 lung 27.6% | A549/ATCC NSCLC 45.2% | 786-0 renal 55%

O=C(O)c1ccc(Nc2ncc3c(n2)-c2ccc(Cl)cc2C(c2c(F)cccc2F)=NC3)cc1
inactive: NCI-H23 lung 64.9% | NCI-H226 lung 51.7% | HOP-62 NSCLC 37.7% | NCI-H460 lung 39.5% | HOP-92 NSCLC 54.4% | NCI-H522 lung 29.9% | A549/ATCC NSCLC 30% | 786-0 renal 63%
active: COLO 205 colon 2.8%

COc1cc2ncnc(Nc3ccc(F)c(Cl)c3)c2cc1NC(=O)/C=C/CN1CCCCC1
active: NCI-H23 lung -54.1% | NCI-H226 lung -83.4% | HOP-62 NSCLC -51.9% | NCI-H460 lung -69.9% | HOP-92 NSCLC -83.6% | NCI-H522 lung -56.9% | A549/ATCC NSCLC -76.9% | 786-0 renal -81.7% | COLO 205 colon -76.6%

C[C@@H](NC(=O)c1ncnc(N)c1Cl)c1ncc(C(=O)Nc2cc(C(F)(F)F)c(Cl)cn2)s1
inactive: NCI-H23 lung 59.8% | NCI-H226 lung 78.6% | HOP-62 NSCLC 63.1% | NCI-H460 lung 71.6% | HOP-92 NSCLC 64.1% | NCI-H522 lung 46% | A549/ATCC NSCLC 53.2% | 786-0 renal 110% | COLO 205 colon 13.2%
